# In all, about 390,000 compounds went through this assay and about 60 (0.02%) were called active. Shown is part of a subset that was picked to be rich in actives. Values without a mark were called inactive. Rule as the data show it: active = activity change below about -50%; inconclusive = between about -30% and that limit; inactive = weaker than that.
# Molecular target: Mucolipin-1 (Homo sapiens) (UniProt Q9GZU1)
# Test: qHTS for Inhibitors of the Human Mucolipin Transient Receptor Potential 1 (TRPML1);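 also: stimulus is agonist 54-4 at its EC80 concentration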
# Conditions: TRPML1-inducible cells, Ca2+ dye fluorescence, FDSS; active compounds read low; inhibition of EC80 agonist-evoked calcium signal
# Description: Mutations of human Mucolipin transient receptor potential 1 (TRPML1) cause type IV mucolipidosis (ML4), a devastating neurodegenerative disease in young children. […] Currently, there is no treatment for ML4. […] Under physiological conditions, TRPMLs regulate membrane trafficking by transducing information about PI(3,5)P2 levels into changes in juxtaorganellar Ca2+, thereby triggering membrane fusion/fission events in the late endocytic pathways (endolysosomal trafficking). In addition, TRPML1 mediates release of Fe2+ from late endosomes and lysosomes, which is essential for cellular iron metabolism. Thus, impaired ion (Ca2+ and Fe2+) homeostasis underlies lysosomal dysfunction and ML4 phenotypes. In ML4 cells, the problem is twofold. First, defective Ca2+-dependent membrane trafficking due to TRPML1-deficiency causes accumulation of lipids and other bio-materials in the lysosome. The second strike comes from the lysosomal iron overload (due to impairment of TRPML1's Fe2+ conductivity), which converts the accumulated materials into the nondegradable (resistant to lysosomal degradation) lipofuscin (also called aging pigment) in the lysosome. Lipofuscin accumulation dramatically compromises the functions of lysosomes.
# Niemann-Pick type C (NPC) disease is another lysosome storage disease (LSD) with severe neurodegeneration during the childhood. Currently, there is no cure for NPC. […] Thus, TRPML1 is likely to be an essential regulator of lysosome ion homeostasis. We specifically hypothesize that stimulating TRPML1's Fe2+/Ca2+ channel activity in the lysosome using synthetic agonists can alleviate neurodegeneration associated with ML4 or NPC.
# To this end, a high throughput screen was developed in a miniaturized format to screen against the Molecular Libraries Small Molecule Repository (MLSMR) to find small molecules that act either as inhibitors or agonist against the TRPML1 channel.
# NIH Chemical Genomics Center [NCGC]
# NIH Molecular Libraries Probe Centers Network [MLPCN]
# Assay Submitter (PI): Haoxing Xu, University of Michigan Ann Arbor
# TRPML1-DL cells are dissociated from flasks, counted and, brought up to a density of 500,000 cells per mL of media containing a 1X Tet inducer. Using a Multidrop Combi, 3 uL of this cell solution is dispensed to each well of a 1536 TC treated, black, clear bottom hi base plate for a final cell density of 1,500 cells per well. The assay plates are incubated overnight (approximately 16 hours) at 37 degrees C and 5% CO2. Using a Multidrop Combi, 2 uL of ABD Ca8 no wash dye plus quencher is added to each well. The assay plates incubate at room temperature in the dark for 45-90 minutes. The assay plate is read on the FDSS using the following protocol: 10 second baseline read, 23 nL of compounds and controls are added using 1536 pintool, agonist read for 110 seconds, 1 uL EC80 addition (4 uM final 54-4 diluted in media), antagonist read for 110 seconds.
# % is scaled to controls: 0 for no effect and ±100 for the full control effect.
# Mucolipin-1 (Homo sapiens), sequence (Q9GZU1 whole entry, looked up): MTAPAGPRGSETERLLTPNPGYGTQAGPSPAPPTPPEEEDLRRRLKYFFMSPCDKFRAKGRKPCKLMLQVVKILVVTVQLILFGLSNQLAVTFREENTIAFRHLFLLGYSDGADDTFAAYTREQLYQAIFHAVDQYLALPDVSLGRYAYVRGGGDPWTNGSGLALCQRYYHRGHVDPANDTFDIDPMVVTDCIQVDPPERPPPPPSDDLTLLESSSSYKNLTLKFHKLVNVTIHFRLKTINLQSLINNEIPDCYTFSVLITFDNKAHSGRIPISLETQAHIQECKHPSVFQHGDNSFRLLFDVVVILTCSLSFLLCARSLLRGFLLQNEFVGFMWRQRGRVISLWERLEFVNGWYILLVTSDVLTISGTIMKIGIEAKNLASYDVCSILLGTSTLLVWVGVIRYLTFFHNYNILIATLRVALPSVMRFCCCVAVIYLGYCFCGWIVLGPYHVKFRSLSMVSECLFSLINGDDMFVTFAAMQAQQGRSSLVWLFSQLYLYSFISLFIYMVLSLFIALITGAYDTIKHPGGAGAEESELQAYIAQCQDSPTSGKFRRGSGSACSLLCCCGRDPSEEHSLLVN
row,Structure (SMILES),"activity change, negative = inhibition [%]"
1,COc1ccc(C2=NC3(CCCCC3)N(CC(=O)Nc3ccc(C(C)C)cc3)C2=O)cc1,8.59
2,COc1ccccc1-c1cc(C(F)(F)F)nc(S(=O)(=O)CCCC(=O)Nc2cc(C)ccc2O)n1,-10.5
3,Cn1c(=O)c2c(nc(SCC(=O)Nc3ccc(F)cc3)n2Cc2ccc(Cl)cc2)n(C)c1=O,3.84
4,Cc1ccc2cccc(NC(=O)C(C)Oc3ccc(C)c(C)c3)c2n1 (centres undefined),-1.63
5,Cc1ccc(N2CC(c3nnc(Cc4ccccc4Cl)o3)CC2=O)cc1 (centres undefined),-9.51
6,O=C(CS(=O)(=O)c1cccc2nsnc12)N1CCN(c2cccc(Cl)c2)CC1,-7.54
7,Cc1ccc(-n2c(SCC(=O)c3ccccc3)nc3c([nH]c4ccccc43)c2=O)cc1,13.9
8,Cc1nc(SCC(=O)N2CCN(c3ccccc3)CC2)[nH]c(=O)c1C,14.8
9,Oc1ccc(Cl)cc1C1C=C(c2ccc3c(c2)OCO3)NC(c2c(F)cccc2Cl)N1 (centres undefined),-4.64
10,CCCn1c(=N)c(C(=O)NCc2ccccc2)cc2c(=O)n3cccc(C)c3nc21,-0.876
11,COc1cccc(CNC(=O)c2cc(=O)[nH]c3ccc(S(=O)(=O)N4CCCCC4)cc23)c1,-1.14
12,O=C(Nc1ccc(Br)cc1)c1cc2nc(-c3ccccc3)cc(-c3ccccc3)n2n1,63.6
13,Cc1ccc(OCC(=O)Nc2ccc(OCc3cc(=O)n4c(C)csc4n3)cc2)cc1C,21.1
14,CCNS(=O)(=O)c1cc(-c2nnc(Nc3cccc(C(F)(F)F)c3)c3ccccc23)ccc1C,-9.21
15,Cc1cccc(NC(=O)CN(c2ccc(C(C)C)cc2)S(=O)(=O)c2c(C)nn(C)c2C)c1C,3.79
16,CC(=O)Nc1ccc(NC(=O)CCCc2nc(-c3ccc(C(C)(C)C)cc3)no2)cc1,-23.6
17,Cc1ccc2c(=O)c(C(=O)c3ccc(F)cc3)cn(CC(=O)NC3CCCCC3)c2n1,-15.9

row,Structure (SMILES),"activity change, negative = inhibition [%]"
1,CCc1nn(CC(=O)N2CCN(c3cccc(C(F)(F)F)c3)CC2)c(=O)c2cc3occc3n12,2.52
2,CSc1nc(=O)c2c(n1C)NC(=O)CC2c1ccccc1OC(C)C (centres undefined),-8.74
3,Cc1c(C(=O)N2CCCC2)oc2c1-c1nn(CC(=O)NCc3ccc(OC(C)C)cc3)cc1CC2,30.2
4,CC(=O)Nc1ccc2nc(SCCOc3cc(C)cc(C)c3)sc2c1,-12.9
5,COc1ccc(CN2CCC(=O)c3ccccc3S2(=O)=O)cc1,-9.22
6,Cc1ccc(SCC(=O)Nc2ccc3oc(-c4ccccc4C)nc3c2)cc1,7.73
7,O=C(CCc1nc(CN2CCN(S(=O)(=O)c3ccc(Cl)cc3)CC2)no1)N1CCCCC1,8.21
8,COc1ccccc1-c1nnc(C2CCN(C(=O)c3ccc(Cl)cc3)CC2)o1,-16.2
9,COc1cc(NC(=O)c2noc3c2CSc2ccccc2-3)cc(OC)c1OC,8.19
10,Cc1ccc(OCCSc2nc(C)c(Cc3ccccc3)c(=O)[nH]2)cc1,-16.6
11,COc1ccc(-c2c3c(=O)n(C)c(=O)n(C)c3c3c(C)nc4ccccc4n23)cc1,-0.184
12,CCOc1ccc(S(=O)(=O)Nc2ccc3oc4c(c3c2)CC(C)CC4)cc1 (centres undefined),2.72
13,Cc1nn(C(C)C(=O)NCCc2ccccc2)c(=O)c2c1sc1ccccc12 (centres undefined),-5.78
14,CC(=O)N1CCCc2cc(S(=O)(=O)N3CCC(C(=O)NCc4ccc(C)cc4)CC3)ccc21,23
15,O=C(Nc1nc2c(s1)CCCC2)c1ccccc1F,7.29
16,O=C(CSCc1cnn(-c2ccccc2)c1-n1cccc1)NCc1ccccc1Br,2.1
17,CCCCNC(=O)CSc1nc2cc3c(cc2c(=O)n1CCCCCC(=O)NCc1ccc2c(c1)OCO2)OCO3,22.7
